Measured values: PubChem BioAssay AID1159580 (chemical genetic matrix, 2015)
The campaign covered roughly 5,500 compounds. About 2,000 (36%) were called active. Inconclusive results (about 18%) are left out. Rule as the data show it: active = normalized growth mostly below about 0.91 (no sharp cut-off); inconclusive = no clear call, values can overlap the other calls; inactive = mostly above about 0.92. The list shows a part of the results.

Assay: chemical genetic growth profiling, strain panel (AID 1159580);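 also: tested at 20 µM; growth read once vehicle control cultures reached saturation at 30 °C; 1 = growth at the plate median or of vehicle wells; lower values mean less growth of the strain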
Conditions: growth OD

Measured: normalized growth

CN(C)C(=S)SSC(=S)N(C)C
active: S. cerevisiae deletion strains, locus YJR075W, strain HOC1, hits give low values 0.0622 | S. cerevisiae deletion strains, locus YKL009W, strain mrt4, hits give low values 0.657 | S. cerevisiae deletion strains, locus YKL068W, hits give low values 0.055 | S. cerevisiae deletion strains, locus YKL085W, strain MDH1 (second series), hits give low values 0.0509 | S. cerevisiae deletion strains, locus YKL085W, strain MDH1, hits give low values 0.0509 | S. cerevisiae deletion strains, locus YKL160W, strain elf1, hits give low values 0.0619 | S. cerevisiae deletion strains, locus YKL190W, strain CNB1, hits give low values 0.0467 | S. cerevisiae deletion strains, locus YKR001C, strain vps1, hits give low values 0.061 | S. cerevisiae deletion strains, locus YKR026C, strain gcn3, hits give low values 0.0601 | S. cerevisiae deletion strains, locus YKR091W, strain srl3, hits give low values 0.058 | S. cerevisiae deletion strains, locus YLL001W, strain dnm1, hits give low values 0.0595 | S. cerevisiae deletion strains, locus YLL026W, hits give low values 0.0612 | S. cerevisiae deletion strains, locus YLL041C, strain sdh2, hits give low values 0.0559 | S. cerevisiae deletion strains, locus YLR027C, strain aat2, hits give low values 0.0546 | S. cerevisiae deletion strains, locus YLR039C, strain RIC1, hits give low values 0.0839 | S. cerevisiae deletion strains, locus YLR058C, strain SHM2, hits give low values 0.048 | S. cerevisiae deletion strains, locus YLR102C, strain apc9, hits give low values 0.0608 | S. cerevisiae deletion strains, locus YLR113W, strain HOG1, hits give low values 0.126 | S. cerevisiae deletion strains, locus YLR221C, strain rsa3, hits give low values 0.0608 | S. cerevisiae deletion strains, locus YLR258W, strain gsy2, hits give low values 0.0595 | S. cerevisiae deletion strains, locus YLR262C, strain YPT6 (second series), hits give low values 0.0761 | S. cerevisiae deletion strains, locus YLR262C, strain YPT6, hits give low values 0.0956 | S. cerevisiae deletion strains, locus YLR268W, strain sec22, hits give low values 0.0648 | S. cerevisiae deletion strains, locus YLR320W, strain mms22, hits give low values 0.0851 | S. cerevisiae deletion strains, locus YLR330W, strain CHS5, hits give low values 0.0523 | S. cerevisiae deletion strains, locus YLR342W, strain FKS1 (second series), hits give low values 0.0636 | S. cerevisiae deletion strains, locus YLR342W, strain FKS1, hits give low values 0.0632 | S. cerevisiae deletion strains, locus YLR357W, strain rsc2, hits give low values 0.117 | S. cerevisiae deletion strains, locus YLR370C, strain arc18, hits give low values 0.0609 | S. cerevisiae deletion strains, locus YLR371W, strain rom2, hits give low values 0.0607 | S. cerevisiae deletion strains, locus YLR384C, strain iki3, hits give low values 0.0593 | S. cerevisiae deletion strains, locus YLR418C, strain cdc73, hits give low values 0.0915 | S. cerevisiae deletion strains, locus YML016C, strain PPZ1, hits give low values 0.0487 | S. cerevisiae deletion strains, locus YML032C, strain rad52, hits give low values 0.0671 | S. cerevisiae deletion strains, locus YML120C, strain ndi1, hits give low values 0.0572 | S. cerevisiae deletion strains, locus YML124C, strain tub3, hits give low values 0.0583 | S. cerevisiae deletion strains, locus YMR058W, strain fet3, hits give low values 0.0575 | S. cerevisiae deletion strains, locus YMR078C, strain ctf18, hits give low values 0.0701 | S. cerevisiae deletion strains, locus YMR125W, strain sto1, hits give low values 0.0716 | S. cerevisiae deletion strains, locus YMR129W, hits give low values 0.0557 | S. cerevisiae deletion strains, locus YMR205C, strain PFK2, hits give low values 0.0852 | S. cerevisiae deletion strains, locus YMR223W, strain ubp8, hits give low values 0.062 | S. cerevisiae deletion strains, locus YMR231W, strain pep5, hits give low values 0.0656 | S. cerevisiae deletion strains, locus YMR263W, strain SAP30, hits give low values 0.0571 | S. cerevisiae deletion strains, locus YMR307W, strain GAS1, hits give low values 0.108 | S. cerevisiae deletion strains, locus YNL067W, strain RPL9B, hits give low values 0.0475 | S. cerevisiae deletion strains, locus YNL071W, strain lat1, hits give low values 0.0591 | S. cerevisiae deletion strains, locus YNL128W, strain TEP1, hits give low values 0.0618 | S. cerevisiae deletion strains, locus YNL153C, strain GIM3, hits give low values 0.0449 | S. cerevisiae deletion strains, locus YNL183C, strain NPR1, hits give low values -0.000652 | S. cerevisiae deletion strains, locus YNL209W, strain ssb2, hits give low values 0.0584 | S. cerevisiae deletion strains, locus YNL233W, strain BNI4, hits give low values 0.0527 | S. cerevisiae deletion strains, locus YNL248C, strain rpa49, hits give low values 0.0732 | S. cerevisiae deletion strains, locus YNL250W, strain rad50, hits give low values 0.0632 | S. cerevisiae deletion strains, locus YNL271C, strain bni1, hits give low values 0.0624 | S. cerevisiae deletion strains, locus YNL298W, strain CLA4, hits give low values 0.0589 | S. cerevisiae deletion strains, locus YNL307C, strain MCK1, hits give low values 0.0687 | S. cerevisiae deletion strains, locus YNL322C, strain KRE1 (second series), hits give low values 0.0642 | S. cerevisiae deletion strains, locus YNL322C, strain KRE1, hits give low values 0.0479 | S. cerevisiae deletion strains, locus YNR049C, strain mso1, hits give low values 0.0549 | S. cerevisiae deletion strains, locus YNR052C, strain pop2, hits give low values 0.0601 | S. cerevisiae deletion strains, locus YOL006C, strain TOP1, hits give low values 0.0896 | S. cerevisiae deletion strains, locus YOL012C, strain htz1 0.179 | S. cerevisiae deletion strains, locus YOL147C, strain pex11, hits give low values 0.0594 | S. cerevisiae deletion strains, locus YOR001W, strain rrp6, hits give low values 0.0656 | S. cerevisiae deletion strains, locus YOR061W, strain CKA2, hits give low values 0.0451 | S. cerevisiae deletion strains, locus YOR069W, strain VPS5, hits give low values 0.0465 | S. cerevisiae deletion strains, locus YOR070C, strain gyp1, hits give low values 0.0589 | S. cerevisiae deletion strains, locus YOR080W, strain dia2, hits give low values 0.067 | S. cerevisiae deletion strains, locus YOR083W, strain WHI5, hits give low values 0.0647 | S. cerevisiae deletion strains, locus YOR106W, strain vam3, hits give low values 0.061 | S. cerevisiae deletion strains, locus YOR136W, strain idh2, hits give low values 0.0736 | S. cerevisiae deletion strains, locus YOR144C, strain elg1, hits give low values 0.0615 | S. cerevisiae deletion strains, locus YOR184W, strain ser1, hits give low values 0.0681 | S. cerevisiae deletion strains, locus YOR231W, strain MKK1, hits give low values 0.103 | S. cerevisiae deletion strains, locus YOR265W, strain rbl2, hits give low values 0.0567 | S. cerevisiae deletion strains, locus YOR270C, strain vph1, hits give low values 0.0916 | S. cerevisiae deletion strains, locus YOR290C, strain snf2, hits give low values 0.0706 | S. cerevisiae deletion strains, locus YOR316C, strain cot1, hits give low values 0.0552 | S. cerevisiae deletion strains, locus YPL051W, strain arl3, hits give low values 0.0635 | S. cerevisiae deletion strains, locus YPL055C, strain LGE1, hits give low values 0.0716 | S. cerevisiae deletion strains, locus YPL078C, strain atp4, hits give low values 0.0627 | S. cerevisiae deletion strains, locus YPL106C, strain sse1, hits give low values 0.1 | S. cerevisiae deletion strains, locus YPL240C, strain hsp82, hits give low values 0.0673 | S. cerevisiae deletion strains, locus YPL241C, strain CIN2, hits give low values 0.0518 | S. cerevisiae deletion strains, locus YPL256C, strain CLN2, hits give low values 0.125 | S. cerevisiae deletion strains, locus YPR119W, strain clb2, hits give low values 0.0622 | S. cerevisiae deletion strains, locus YPR141C, strain kar3, hits give low values 0.0653 | S. cerevisiae deletion strains, locus YPR163C, strain tif3, hits give low values 0.0696 | S. cerevisiae deletion strains, locus YPR167C, strain met16, hits give low values 0.0614 | S. cerevisiae deletion strains, strain wtn01, hits give low values 0.0602 | S. cerevisiae strains, strain wild type, hits give low values 0.0482
